Mito fusion yeast: qHTS Assay for Small Molecule Inhibitors of Mitochondrial Division or Activators of Mitochondrial Fusion | S. cerevisiae fusion-defective mutant growth rescue, CellTiterGlo 48 h | Potency, µM (series often up to 46.1 µM), most hits filed as activators | 320,000 tested, 0.23% active | AID 485298, 2010; further: nearly all actives have a fitted effect of over 45% in size
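Compounds are tested for their ability to restore growth of mitochondrial fusion-defective yeast strains at non-permissive 37C in YPEG medium over 48 hours. Viability is quantified by luciferase luminescence.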
Abeta rescue: qHTS for compounds that reverse cellular toxicity of Amyloid beta (A-beta) peptide in yeast: Primary Screen | yeast expressing A-beta42, growth rescue, OD600, 48 h; response scale: 0% DMSO, 100% iron-clioquinol control | Potency, µM (titrated, usually from 46.1 µM), most hits filed as activators | 410,000 tested, 0.063% active; further: nearly all actives have a fitted effect of over 55% in size
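Growth rescue measured by 600 nm absorbance after 48 h yeast culture at 30 C with compound. Values normalized between DMSO and an equimolar ferric chloride plus clioquinol control.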
FUS yeast rescue: qHTS for Suppressors of FUS Proteinopathy: Primary screen using FUS-linked yeast assay | S. cerevisiae FUS-expressing, growth rescue, OD600, 24 h | Potency, µM (titrated, usually from 76.6 µM), hits mostly activators | 390,000 tested, 0.24% active; further: nearly all actives have a fitted effect of over 55% in size
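Yeast expressing FUS under galactose induction, OD 0.005 in 2% galactose medium; compounds in a dilution series, 24 h at 30C. Growth rescue by absorbance at 600 nm; CP55940 positive control, DMSO negative.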
TDP-43 yeast inh: qHTS of TDP-43 Inhibitors. TDP-43 expressing yeast growth rescue, BacTiter-Glo, 24 h. Potency, µM (titrated, usually from 46.1 µM), hits mostly activators. 410,000 tested, 1.8% active. AID 652104, 2013; further: nearly all actives have a fitted effect of over 50% in size
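Readout is BacTiter-Glo luminescence of cell growth, so inhibitors register as activators. TDP-43-expressing yeast at OD600=0.02 in galactose medium, after raffinose pregrowth to mid-log, were incubated with compound for 24 hr at 30 deg C.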
aSyn yeast inh: qHTS of alpha-syn Inhibitors; Yeast expressing alpha-synuclein, growth rescue, BacTiter-Glo, 24 h; Potency, µM (series often up to 46.1 µM), actives largely listed as activators; 370,000 tested, 0.14% active; AID 652106, 2013; further: nearly all actives have a fitted effect of over 65% in size
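Rescue of yeast growth: cells expressing toxic alpha-synuclein, induced in galactose at OD600 0.02, incubated with compound 24 h at 30 C. ATP luminescence quantified growth; inhibitors of toxicity appear as activators.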
A number is an active result; [ ] = remark or other dose. This is a sample that favours compounds with a hit; in the whole collection about 2.2% have one here. The call rests on the fitted dose curve; in most records, active means well fitted curve in the direction sought with a large enough effect; inconclusive means small, poorly fitted or top-dose-only effect, or another doubt; inactive means no such curve, though single readings can be large; an effect the other way counts as inactive or inconclusive.

How did O/N=C(/C[n+]1cccc(Br)c1)c1ccc2ccccc2c1 do in these assays?
aSyn yeast inh: inactive

How did CCCCNC(=O)C[C@H]1C[C@@]2(C(=O)OC)C(=C[C@H](C(C)(C)C)O[C@@H]2C)N(Cc2ccco2)C1=O do in these assays?
FUS yeast rescue: inactive

Results for O=C(Oc1ccc(/C=N/O)cc1)c1ccccc1 ?
Mito fusion yeast: inactive; Abeta rescue: inactive; FUS yeast rescue: inactive; TDP-43 yeast inh: 11µM; aSyn yeast inh: inactive

Results for O=[N+]([O-])c1cc(/C=N/Nc2nc(N3CCCCC3)nc(N3CCCCC3)n2)ccc1O ?
Mito fusion yeast: inactive; Abeta rescue: inactive; FUS yeast rescue: inactive; TDP-43 yeast inh: 22.4µM; aSyn yeast inh: inactive

What do the screens show for `O=C(O)CCc1nc(-c2ccc(Cl)cc2)no1`?
Mito fusion yeast: inactive; Abeta rescue: inactive; TDP-43 yeast inh: 14.1µM; aSyn yeast inh: inactive

How did COc1ccc(Nc2nc(-c3ccc4c(c3)NC(=O)CO4)cs2)cc1 do in these assays?
Mito fusion yeast: inactive; Abeta rescue: inactive; FUS yeast rescue: inactive; TDP-43 yeast inh: inconclusive; aSyn yeast inh: inactive

Results for O=C(C1CCN(S(=O)(=O)Cc2ccccc2)CC1)N1CCN(c2ccc(F)cc2)CC1 ?
Abeta rescue: inactive; FUS yeast rescue: inactive; TDP-43 yeast inh: 22µM

Results for Cn1c(C(=O)NCc2ccccc2Cl)cc2sc(Cl)cc21 ?
Abeta rescue: inactive; FUS yeast rescue: inactive; TDP-43 yeast inh: inactive

What do the screens show for `COc1cc2nc(NCCc3ccccc3)n3nc(-c4cccnc4)nc3c2cc1OC`?
Abeta rescue: inactive; FUS yeast rescue: inactive; TDP-43 yeast inh: inactive

What do the screens show for `O=C(NC(c1cccnc1)C(F)(F)F)c1cc(COc2ccc3c(c2)CCCC3)on1` (stereo not drawn)?
Mito fusion yeast: inactive; Abeta rescue: inactive; FUS yeast rescue: inactive; TDP-43 yeast inh: 20µM; aSyn yeast inh: inactive

How did CCCc1c(C)c2cc(C)ccc2[nH]c1=O do in these assays?
Mito fusion yeast: inactive; Abeta rescue: inactive; FUS yeast rescue: inactive; TDP-43 yeast inh: inactive; aSyn yeast inh: inactive

Results for COc1cccc(CN(C)C(=O)c2ccc(NS(=O)(=O)c3ccc4[nH]c(=O)[nH]c4c3)cc2)c1OC ?
Mito fusion yeast: inactive; Abeta rescue: inactive; TDP-43 yeast inh: inactive; aSyn yeast inh: inactive

Results for S=C(Nc1ccc(Cl)cc1)c1nc2ccccc2[nH]1 ?
Mito fusion yeast: inactive; Abeta rescue: inactive; TDP-43 yeast inh: inconclusive; aSyn yeast inh: inactive

Results for CCc1ccc(OCCCSc2nc(-c3ccc(C(C)(C)C)cc3)nc3cc(=O)[nH]n23)cc1 ?
Abeta rescue: inactive; FUS yeast rescue: inactive; TDP-43 yeast inh: inactive

How did CC1(C)CC2CC(C)(CN2C(=O)COC(=O)c2ccc(O)cc2O)C1 (stereo not drawn) do in these assays?
Abeta rescue: 10µM; FUS yeast rescue: inactive; TDP-43 yeast inh: inactive; aSyn yeast inh: inactive

What do the screens show for `Oc1cccc(Nc2ccccc2)c1`?
Mito fusion yeast: inactive; Abeta rescue: inactive; FUS yeast rescue: inactive; TDP-43 yeast inh: 12.6µM; aSyn yeast inh: inactive

How did CC(=O)Nc1ccc(NS(=O)(=O)c2ccc(-c3cnc(C4CC4)o3)cc2)cc1 do in these assays?
Mito fusion yeast: inactive; Abeta rescue: inactive; FUS yeast rescue: inactive; TDP-43 yeast inh: inactive; aSyn yeast inh: inactive

How did CC(=O)c1ccc(NC(=S)N2c3ccccc3CC2C)cc1 (stereo not drawn) do in these assays?
Mito fusion yeast: inactive; Abeta rescue: inactive; FUS yeast rescue: inactive; TDP-43 yeast inh: 16µM; aSyn yeast inh: inconclusive

How did COc1cccc(N2CCN(C3CC(=O)N(c4ccc(F)c(Cl)c4)C3=O)CC2)c1 (stereo not drawn) do in these assays?
Mito fusion yeast: inactive; Abeta rescue: inactive; FUS yeast rescue: inactive; TDP-43 yeast inh: 13µM; aSyn yeast inh: inactive

Results for C#CCNC(=O)C1=C[C@@H](c2csc3ccccc23)C[C@@H](OCc2ccc(CO)cc2)O1 ?
Mito fusion yeast: inactive; Abeta rescue: inactive; FUS yeast rescue: inactive; TDP-43 yeast inh: 25µM; aSyn yeast inh: inactive

Results for CCc1ccc(NC(=O)c2cccc(N3CCCS3(=O)=O)c2)cc1 ?
Abeta rescue: inactive; FUS yeast rescue: inactive; TDP-43 yeast inh: inactive

Results for O=C(CCCN1CCC(O)(c2ccc(Br)cc2)CC1)c1ccc(F)cc1 ?
Mito fusion yeast: inactive; Abeta rescue: inactive; FUS yeast rescue: inactive; TDP-43 yeast inh: inactive; aSyn yeast inh: inactive

How did Cc1cccc(NC(=O)CN2C(=O)N/C(=C/c3cc(C)n(C(C)C)c3C)C2=O)c1 do in these assays?
Mito fusion yeast: inactive; Abeta rescue: inactive; FUS yeast rescue: 20µM; TDP-43 yeast inh: inactive; aSyn yeast inh: inactive

What do the screens show for `CCOc1ccc(N(C)C(CNS(=O)(=O)c2ccccc2)c2ccccc2)cc1` (stereo not drawn)?
Abeta rescue: inactive; FUS yeast rescue: inactive; TDP-43 yeast inh: inactive

How did O=C(CSc1ccc(-c2cccs2)nn1)N1CCCCCC1 do in these assays?
Mito fusion yeast: inactive; Abeta rescue: inconclusive; TDP-43 yeast inh: 17.8µM; aSyn yeast inh: inactive

Results for COC(=O)CCC(=O)OC1(C)C(=O)C2=COC(c3ccc(OC)cc3)=CC2=C(Br)C1=O (stereo not drawn) ?
Mito fusion yeast: inactive; Abeta rescue: inactive; FUS yeast rescue: inactive; TDP-43 yeast inh: inconclusive; aSyn yeast inh: inactive

Results for COC(=O)[C@]12C[C@H](CC(=O)NCC34CC5CC(CC(C5)C3)C4)C(=O)N(Cc3ccco3)C1=C[C@H](C(C)C)O[C@@H]2C1CC1 ?
FUS yeast rescue: 25.1µM

What do the screens show for `CCOC(=O)c1ccc(N/C(=N\S(=O)(=O)c2ccccc2C)c2ccccc2)cc1`?
Mito fusion yeast: inactive; Abeta rescue: inactive; FUS yeast rescue: inactive; TDP-43 yeast inh: 25.1µM; aSyn yeast inh: inactive

Results for Cc1cc(S(=O)(=O)Nc2ccc(-c3ccc(N4CCCCC4)nn3)cc2)c(C)cc1Cl ?
Abeta rescue: inactive; FUS yeast rescue: inconclusive; TDP-43 yeast inh: inactive

Results for CCn1c(SCC(=O)NCc2ccco2)nnc1-c1ccc(N(C)C)cc1 ?
aSyn yeast inh: inactive

What do the screens show for `COc1ccc(-c2nc3ccccc3n2Cc2ccc(C)cc2)cc1`?
Mito fusion yeast: inactive; Abeta rescue: inconclusive; FUS yeast rescue: inactive; TDP-43 yeast inh: inactive; aSyn yeast inh: inactive

What do the screens show for `CCn1cc(S(=O)(=O)c2cccc(Cl)c2)c(=O)c2cc(F)c(N3CCN(C)CC3)cc21`?
Abeta rescue: inactive; FUS yeast rescue: inactive; TDP-43 yeast inh: inconclusive

How did CCn1c(=NC(=O)CSC(C)=O)sc2cc(OC)ccc21 do in these assays?
Mito fusion yeast: inactive; Abeta rescue: inconclusive; FUS yeast rescue: inactive; TDP-43 yeast inh: 14µM; aSyn yeast inh: inactive

How did CC(=O)Nc1ncnc2c1c(-c1ccc(Cl)cc1)nn2C(C)(C)C do in these assays?
Mito fusion yeast: inactive; Abeta rescue: inactive; FUS yeast rescue: inactive; TDP-43 yeast inh: inactive; aSyn yeast inh: 3.5µM

Source: PubChem BioAssay (National Center for Advancing Translational Sciences (NCATS))
